Source: PubChem
Compounds with a hit are over-represented: about 1.6% of the library has one in this group of screens.
KCNQ2 enhance: potentiators of rat KCNQ2 potassium channel | Potassium voltage-gated channel subfamily KQT member 2 (Rattus norvegicus), O88943 | B-score at 10 µM | actives 0.54% (n = 310,000) | CHO-K1 KCNQ2, FluxOR thallium flux fluorescence; stronger effect = higher value | AID 2239, 2010;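 active = fluorescence ratio B-score at least 3 SD of library B-scores, with initial fluorescence B-score within 3 of them, cut at about 5.3 in these data; same plate scores as AID 2156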;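 note: B-score of peak minus minimum over baseline fluorescence ratio after K+ and Tl+ stimulus; positive B-score means potentiation of KCNQ2 with more thallium influx and brighter signal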
Target sequence (O88943 whole entry, looked up): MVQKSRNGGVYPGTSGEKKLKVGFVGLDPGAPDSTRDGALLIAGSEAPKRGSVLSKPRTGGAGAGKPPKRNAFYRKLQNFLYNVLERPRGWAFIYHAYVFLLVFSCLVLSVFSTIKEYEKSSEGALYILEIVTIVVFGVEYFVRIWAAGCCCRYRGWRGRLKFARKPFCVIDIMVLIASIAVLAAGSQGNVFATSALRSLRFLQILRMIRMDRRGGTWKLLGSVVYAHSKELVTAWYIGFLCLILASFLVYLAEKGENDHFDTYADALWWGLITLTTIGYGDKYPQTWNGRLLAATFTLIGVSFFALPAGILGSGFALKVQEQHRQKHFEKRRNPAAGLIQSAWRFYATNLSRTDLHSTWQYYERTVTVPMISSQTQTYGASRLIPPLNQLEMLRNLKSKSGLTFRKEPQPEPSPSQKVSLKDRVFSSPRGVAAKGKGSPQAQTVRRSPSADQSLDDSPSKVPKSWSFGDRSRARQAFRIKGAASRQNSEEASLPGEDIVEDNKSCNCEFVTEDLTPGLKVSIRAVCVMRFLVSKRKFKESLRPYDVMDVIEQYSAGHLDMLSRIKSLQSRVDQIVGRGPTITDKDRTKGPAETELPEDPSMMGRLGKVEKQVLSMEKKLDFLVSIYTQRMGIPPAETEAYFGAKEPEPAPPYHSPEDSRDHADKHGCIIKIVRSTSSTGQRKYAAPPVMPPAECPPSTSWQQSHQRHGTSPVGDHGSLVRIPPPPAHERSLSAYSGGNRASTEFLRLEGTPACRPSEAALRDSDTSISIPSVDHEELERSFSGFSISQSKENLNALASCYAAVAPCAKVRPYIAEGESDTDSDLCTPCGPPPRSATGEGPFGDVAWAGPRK
KCNQ2 inh: rat KCNQ2 potassium channel inhibitors, primary screen, cell-based, CHO-K1, FluxOR thallium flux, B-score; actives 1.1% (n = 310,000); B-score at 10 µM; 20 min; stronger effect = lower value; Potassium voltage-gated channel subfamily KQT member 2 (Rattus norvegicus), O88943;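 active = fluorescence ratio B-score at most minus 3 library SDs, with starting brightness B-score within 2 library SDs, cut at about -5.5 in these data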
Kir21 conf inh: mouse Kir2.1 channel blockers, retest, confirmation, cell-based, FluxOR thallium flux, duplicate | shares compounds with KCNQ2 enhance | Kir2.1-expressing cells, FluxOR thallium flux fluorescence; stronger effect = lower value | Tl flux remaining, % of negative control (stronger effect = lower value), % at 10 µM | actives 41% (n = 2,300);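 active = Primary-screen hit whose thallium flux fell at least 3 control SD below untreated wells in both duplicates, with normal baseline fluorescence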;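 note: 0% = blank wells without stimulus and 100% = stimulated no-compound controls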
HEK293 Tl flux: alters thallium flux in parental HEK293 cells, Kir2.1 counter-screen; actives 19% (n = 2,300); shares compounds with KCNQ2 enhance; FluxOR signal as % of negative control (100 = no effect), % at 10 µM; FluxOR thallium flux fluorescence; 0% = unstimulated blank wells;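 active = dye signal at least 3 control SD above or below untreated wells in both duplicates, raw fluorescence within 3, either direction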;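 note: percent is based on the flux ratio of peak minus minimum fluorescence over baseline F0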
CHO-K1 ctr: nonspecific thallium flux increase in parental CHO-K1, confirmation, counter-screen for KCNQ2 potentiator project, cell-based, FluxOR thallium flux, duplicate | AID 2282, 2010 | actives 43% (n = 1,200) | shares compounds with KCNQ2 enhance | activity increase over 3SD of controls, % at 10 µM | parental CHO-K1 cells, FluxOR thallium flux fluorescence; zero = vehicle mean+3SD, 100% = vehicle-minus-blank window;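 active = signal rise of at least 3 SD above the untreated control mean, in both duplicate wells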;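 note: counter screen of KCNQ2 potentiator hits so any rise reflects channel-independent effects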
KCNQ1 pot spec: human KCNQ1 channel potentiation off-target, confirmation, selectivity assay for KCNQ2 potentiator project, cell-based, CHO, FluxOR thallium flux. CHO KCNQ1 stable, FluxOR thallium flux fluorescence; beyond 3SD, as % of vehicle-control signal. activation over 3SD threshold, % at 10 µM. shares compounds with KCNQ2 enhance. actives 28% (n = 1,200). AID 2283, 2010;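 active = fluorescence ratio rise of at least 3 SD of vehicle wells above their mean, in both replicate wells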;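 note: 0% = vehicle mean plus 3 SD and 100% = vehicle minus unstimulated blank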
KCNQ2 pot confirm: rat KCNQ2 channel potentiators, confirmation, cell-based, CHO, FluxOR thallium flux, duplicate. shares compounds with KCNQ2 enhance. CHO-KCNQ2 cells, FluxOR thallium flux fluorescence. potentiation, less the hit threshold, % at 10 µM. actives 68% (n = 1,200);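 active = fluorescence ratio rising 3 SD or more over the vehicle control mean in both replicates, plus primary screen hit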;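 note: peak minus minimum thallium fluorescence divided by baseline after K/Tl stimulus; 0% = vehicle mean plus 3 SD and 100% = vehicle minus unstimulated blank difference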
Kir21 spec: mouse Kir2.1 channel activation off-target, confirmation, selectivity assay for KCNQ2 potentiator project, cell-based, HEK293, FluxOR thallium flux. shares compounds with KCNQ2 enhance. HEK293 Kir2.1, FluxOR thallium flux fluorescence. activity over 3SD threshold, % at 10 µM. actives 2% (n = 1,200);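 active = fluorescence ratio rise of at least 3 SD above the vehicle-control mean, seen in both replicates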;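 note: 0% = vehicle mean plus 3 SD and 100% = vehicle minus no-stimulus blank window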
KCNQ2 W236L pot: potentiators of retigabine-insensitive KCNQ2 W236L, mechanism study for KCNQ2 potentiator project, cell-based, rat KCNQ2 W236L, CHO, automated patch clamp | shares compounds with KCNQ2 enhance | automated patch clamp current | current increase over 3SD of negative controls (%), stronger effect = higher value, % at 25 µM | actives 10% (n = 940) | AID 2558, 2010;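 active = current increase at least 3 SD of the untreated controls above them in both duplicate recordings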
* marks the source's active call; other numbers are inactive results; i = inactive; / = no result given.

SMILES	KCNQ2 enhance	KCNQ2 inh	Kir21 conf inh	HEK293 Tl flux	CHO-K1 ctr	KCNQ1 pot spec	KCNQ2 pot confirm	Kir21 spec	others
C(=N\N1CCOCC1)/c1cccs1	/	i	/	/	/	/	/	/
COc1ccccc1OCc1nc2ccccc2[nH]1	/	i	/	/	/	/	/	/
O=C(Nc1ccc(S(=O)(=O)N2CCCCC2)cc1)C1CCCN(C(=O)c2ccc(Cl)cc2)C1 (centres undefined)	1.08	i	/	/	/	/	/	/
OC1CN=C2CCCc3c2n(c2ccc(Cl)cc32)C1 (centres undefined)	/	i	/	/	/	/	/	/
O=C(NC(Cc1ccccc1)C(=O)O)/C(=C/c1cccc([N+](=O)[O-])c1)NC(=O)c1cccc(Br)c1 (centres undefined)	0.61	i	/	/	/	/	/	/
Brc1csc(C=Nc2ccc3c(c2)OCCOCCOCCOCCO3)c1	0.47	i	/	/	/	/	/	/
CC(NC(=O)C1CCN(S(=O)(=O)c2ccc(Br)s2)CC1)c1ccccc1 (centres undefined)	6.85*	i	i	i	5.4*	-18.8	14.1*	-25.1	KCNQ2 W236L pot=i
CC(C)COC(=O)NC1c2ccccc2Oc2ccccc21	/	i	/	/	/	/	/	/
CCOC(=O)c1c(CSc2ccccc2)n(C)c2cc(Br)c(O)c(CN(C)C)c12	/	i	/	/	/	/	/	/
CCOc1cc(C)c(Cl)cc1S(=O)(=O)NCc1ccco1	/	i	55.5%*	i	/	/	/	/
CCc1ccc(OCCCCN(C)Cc2ccccc2)cc1	/	i	26.5%*	i	/	/	/	/
CCOC(=O)c1c(CSC(=N)N)n(-c2ccc(C)cc2)c2cc(Br)c(OC(C)=O)cc12	/	i	58.5%*	i	/	/	/	/
CN(C)CCCN(C(=O)c1ccc(Br)s1)c1nc2cc3c(cc2s1)OCCO3	/	i	i	i	/	/	/	/
N#Cc1ccc(-c2nc3ccc(Br)cc3c(=O)n2O)cc1	4.23	i	/	/	/	/	/	/
O=C(c1ccco1)[C@@H]1[C@@H]2C(=O)N(c3ccccc3)C(=O)[C@@H]2C2c3ccccc3C=CN21 (some centres undefined)	/	i	/	/	/	/	/	/
CCc1ccc(NC(=O)C(=O)NNC(=O)c2cccc(OC)c2)cc1	6.36*	i	i	195.5%*	5.0*	-12.7	4.9*	-20.8	KCNQ2 W236L pot=i
Cc1oc2cc([N+](=O)[O-])c(O)c([N+](=O)[O-])c2c1C(=O)c1ccc(Cl)cc1	7.93*	i	i	143.5%*	87.8*	-9.7	14.2*	-33.5	KCNQ2 W236L pot=10.1%*
Cc1nc2nc(SCc3ccccc3)[nH]n2c(=O)c1CCC(C)C	/	i	/	/	/	/	/	/
CC(C)S(=O)(=O)c1csc(NC(=O)Nc2cccc([N+](=O)[O-])c2)c1Cl	0.67	i	/	/	/	/	/	/
COCCn1c(=S)[nH]c2sc3c(c2c1=O)CCCC3	10.4*	i	i	326.5%*	-24.0	34.9*	33.5*	-8.4	KCNQ2 W236L pot=i
COc1cccc(/C=N/NC(=O)CN2CC(c3ccccc3)CC2=O)c1OC (centres undefined)	/	i	/	/	/	/	/	/
Oc1c(Cl)cc(Cl)cc1C=Nc1ccc(Br)cc1	7.06*	i	i	i	-19.5	30.8*	15.6*	-25.4	KCNQ2 W236L pot=i
